This is part of a sample that, as a whole, favours compounds with a hit. Of some 79,000 tested, about 15% had one in any assay. Cut-off read from the data, not from the text of the source: active = growth inhibition above about 70%; inactive = the rest.
What was measured:
[1] = NCI Yeast Anticancer Drug Screen. Data for the rad50 strain (AID 155);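 note: 0% = growth of vehicle-only cultures of the same strain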; details: S. cerevisiae rad50 strain growth inhibition; at 50.0 µM; stronger effect = higher value
Outline: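 Compounds were tested on a yeast strain with an engineered DNA damage repair alteration; the reported value is growth inhibition normalised to vehicle treatment.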

[2] = NCI Yeast Anticancer Drug Screen. Data for the mec2-1 strain (AID 157); details: S. cerevisiae mec2-1 strain, at 50.0 µM, stronger effect = higher value
Outline: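 Mutant yeast (mec2-1) grown with compound; growth inhibition relative to vehicle control reported.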

[3] = NCI Yeast Anticancer Drug Screen. Data for the sgs1 mgt1 strain (AID 161);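 note: 0% = growth of cultures given vehicle only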; details: S. cerevisiae sgs1 mgt1 strain, at 50.0 µM, stronger effect = higher value
Outline: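 Compounds are added to genetically altered yeast, and growth is compared with cultures given vehicle alone to give percent inhibition.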

[4] = NCI Yeast Anticancer Drug Screen. Data for the cln2 rad14 strain (AID 165);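 note: 0% = growth equal to vehicle treated cultures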; details: S. cerevisiae cln2 rad14 strain, at 50.0 µM, stronger effect = higher value
Outline: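 Readout is yeast growth inhibition versus vehicle-treated controls, using a strain with cln2 and rad14 alterations exposed to compound.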

[5] = NCI Yeast Anticancer Drug Screen. Data for the bub3 strain (AID 167); details: S. cerevisiae bub3 mutant strain, at 50.0 µM, stronger effect = higher value
Outline: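 Growth of a checkpoint-deficient yeast mutant is measured after compound exposure. Values represent inhibition relative to vehicle.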

[6] = NCI Yeast Anticancer Drug Screen. Data for the mlh1 rad18 strain (AID 175); details: S. cerevisiae mlh1 rad18 strain growth inhibition; at 50.0 µM; stronger effect = higher value
Outline: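 Genetically defined yeast (DNA repair-deficient) exposed to compounds; growth inhibition determined relative to vehicle.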

Measured: growth inhibition

O=C1c2cc([N+](=O)[O-])ccc2-c2c(F)cc(F)cc21
inactive: [1] -58.5% | [2] -8.05% | [3] 9.35% | [4] -50.4% | [5] -2.1% | [6] -10.7%

O=c1[nH]c(=O)n(C2CC(O)C(CO)O2)cc1C#Cc1ccc(F)cc1 (stereo not given)
inactive: [1] -3.45% | [2] 19.2% | [3] -15.2% | [4] -5.6% | [5] 3.85% | [6] -8.95%

NC(Cc1ccc(F)cc1)(C(=O)O)c1ccccc1 (stereo not given)
inactive: [1] 5.2% | [2] 28.5% | [3] 8.55% | [4] -23.4% | [5] 5.85% | [6] 28.8%

C=CCN1/C(=C(\C#N)c2nc3ccccc3[nH]2)Sc2c1nc[nH]c2=O
inactive: [1] -51.6% | [2] -27.9% | [3] -32% | [4] -32% | [5] -32.9% | [6] -49.8%

CN(CCc1ccccn1)c1ccc2c(c1)C(=O)c1ccccc1-2
inactive: [1] 46.9% | [2] 13.4% | [3] -1.8% | [4] -13.1% | [5] -2.7% | [6] 9.85%

C=CCNC(=S)NNC(=O)c1c(C)nc2sccn12
inactive: [1] -4.75% | [2] -10.8% | [3] -12.1% | [4] 0.25% | [5] -14.2% | [6] -5.9%

CC(=O)OCC1OC(Oc2ccccc2)C(OC(C)=O)C(OC(C)=O)C1OC(C)=O (stereo not given)
inactive: [1] -3.4% | [2] -5.3% | [3] -0.05% | [4] 12.4% | [5] -4.1% | [6] -10.7%

CC(C(=O)c1ccccc1)C(c1ccccc1)N1CCOCC1 (stereo not given)
inactive: [1] 2.1% | [2] -7.5% | [3] -16.3% | [4] 3.25% | [5] 6.35% | [6] -5.15%

Cc1ccccc1NC(=O)C(=O)CC(=O)c1sc(Nc2ccccc2[N+](=O)[O-])nc1C
inactive: [1] 8.8% | [2] -7.45% | [3] -7.4% | [4] -10.3% | [5] -0.3% | [6] -2.9%

CCCCNc1nc(NC2OCC(OC(C)=O)C(OC(C)=O)C2OC(C)=O)c(N=O)c(=O)n1C (stereo not given)
inactive: [1] -4% | [2] -21.4% | [3] -4.3% | [4] -28.4% | [5] -12.5% | [6] -2.9%

O=C1Cc2c([nH]c3ccccc23)-c2ccccc2N1
inactive: [1] 25.1% | [2] 13.9% | [3] 13.8% | [4] 5.05% | [5] 35.8% | [6] 21.1%

COc1ccc(C(O)C(=O)c2nc3ccc(Cl)cc3[nH]c2=O)cc1 (stereo not given)
inactive: [1] -30.1% | [2] -28.6% | [3] -22.2% | [4] -33.7% | [5] -16.6% | [6] -20.2%

Cc1cc(Cl)cc(C(=O)O)c1O
inactive: [1] 5.7% | [2] -9.25% | [3] 0.1% | [4] -12.7% | [5] -8.05% | [6] -8%

ClCc1nn(-c2ccccc2)c(CCl)c1CCl
inactive: [1] 46.6% | [2] 14.3% | [3] 18.4% | [4] -1.45% | [5] 8.25% | [6] -4.55%

O=c1[nH]c(=O)n(C2CC(O)C(CO)O2)cc1OCC1CCCCC1 (stereo not given)
inactive: [1] -33.9% | [2] -4.8% | [3] -13.3% | [4] 1.85% | [5] -14.4% | [6] -19.9%

Clc1ccc2oc(N3CCOCC3)nc2c1
inactive: [1] 20.6% | [2] 23.6% | [3] 22% | [4] -13.4% | [5] 15.7% | [6] 4.1%

CC(C)OCN1COCN=C1NC#N
inactive: [1] 38.2% | [2] 12.2% | [3] 23.1% | [4] 28.7% | [5] -10.4% | [6] 33%

Cc1cc(C)c(COCc2c(C)cc(C)cc2C)c(C)c1
inactive: [1] 19% | [2] 10.1% | [3] -0.55% | [4] -34.1% | [5] -2% | [6] 12.8%

COc1ccc2nc3cc(Cl)ccc3c(Nc3ccc(C(O)CCN(C)C)cc3)c2c1 (stereo not given)
inactive: [1] 39.8% | [2] -2.1% | [3] 25.4% | [4] 24.4% | [5] -2.1% | [6] 5.3%

CCCc1cc(=O)oc2c3c(c4c(c12)OC(C)(C)CC4)O[C@H](C)C(C)C3=O (stereo not given in full)
inactive: [1] -26.9% | [2] -30% | [3] -28.8% | [4] 0.4% | [5] 6.85% | [6] -45%

COCC(=O)c1ccc(C#N)cc1
inactive: [1] 4.35% | [2] -20.2% | [3] -7.25% | [4] -39% | [5] 4.45% | [6] 2.2%

S=C(NCc1ccccc1)Nc1ncn[nH]1
inactive: [1] 5.1% | [2] 0.25% | [3] -5.8% | [4] -22.9% | [5] 3.55% | [6] 3.8%

O=C(Nc1cccc(F)c1)Sc1ccc(Cl)cc1
inactive: [1] 55% | [2] 53.9% | [3] 56.1% | [4] 34% | [5] 56.4% | [6] 41%

Cc1cc(C)nc(N(C)CCN2CCCCC2)c1
inactive: [1] -6.5% | [2] -3.1% | [3] 3.4% | [4] -25.1% | [5] 5.45% | [6] -5.85%

Cc1cc([N+](=O)[O-])ccc1N=Nc1ccc([N+](=O)[O-])cc1C
inactive: [1] -0.6% | [2] -1.9% | [3] 1.2% | [4] -49.1% | [5] 5.4% | [6] -8.65%

Nc1ccccc1OCCOCCOc1ccccc1N
inactive: [1] -31.9% | [2] -2.65% | [3] -8.45% | [4] 45.4% | [5] 14.9% | [6] -10.5%

C/C(=C\C(C)(C)c1ccccc1)c1ccccc1
inactive: [1] -14.9% | [2] -31.6% | [3] -3.75% | [4] -8.35% | [5] 9.2% | [6] -25.1%

CCOc1ccc2c(c1)nc1ccccc1[n+]2C
inactive: [1] 21.6% | [2] 15.4% | [3] 22% | [4] 25.5% | [5] 52.4% | [6] 39.9%

O=S(=O)(Nc1cccc(F)c1)c1ccc(F)cc1
inactive: [1] -12.5% | [2] -10.4% | [3] -3.6% | [4] 0.3% | [5] -9.95% | [6] 11.6%

CC(=O)NC1=C/C(=C/COC(C)=O)OC1=O
inactive: [1] 22.6% | [2] -9.9% | [3] 11.8% | [4] -57% | [5] 5.8% | [6] 8.75%

C=CCCN=C(SC)SC
inactive: [1] 3.8% | [2] 20.9% | [3] 16.2% | [4] -11.1% | [5] -0.9% | [6] 4.4%

CC(=O)C1C(=O)C(=O)N(c2ccc([N+](=O)[O-])cc2)C1=O (stereo not given)
inactive: [1] -26.9% | [2] -37.4% | [3] -10.7% | [4] 20.9% | [5] -1.9% | [6] -37.5%

CCCCCC1(C)OCC(c2ccccc2)O1 (stereo not given)
inactive: [1] -12.8% | [2] -9.45% | [3] -21% | [4] -47% | [5] -13.3% | [6] 21.1%

CCCCCCc1cc2cc(C(=O)Nc3nc(C45CC6CC(CC(C6)C4)C5)cs3)c(=O)oc2cc1O
inactive: [1] -16.4% | [2] -19.8% | [3] -1.15% | [4] 17.9% | [5] -16.6% | [6] -11.7%

CN1C=CCC(C=O)C1 (stereo not given)
inactive: [1] -13.5% | [2] -4.5% | [3] 0.05% | [4] -3.7% | [5] 1.65% | [6] -7.2%

CC(CS(=O)(=O)Cc1ccccc1)C(N)=O (stereo not given)
inactive: [1] -4.8% | [2] 38.1% | [3] 14.3% | [4] 30.1% | [5] -9.95% | [6] -17.1%

CCC(C)C(N)C1=NC(C(=O)NC(CC(C)C)C(=O)NC(CCC(=O)O)C(=O)NC(C(=O)NC2CCCCNC(=O)C(CC(N)=O)NC(=O)C(CC(=O)O)NC(=O)C(Cc3cnc[nH]3)NC(=O)C(Cc3ccccc3)NC(=O)C(C(C)CC)NC(=O)C(CCCN)NC2=O)C(C)CC)CS1 (stereo not given)
inactive: [1] 12.9% | [2] -24.9% | [3] 0.2% | [4] 25.6% | [5] -15.2% | [6] -7.3%

NC(=S)N/N=C(\CCC(=O)Nc1ccccc1[N+](=O)[O-])CC(=O)c1ccco1
inactive: [1] -1.55% | [2] -1.95% | [3] -19.9% | [4] 27.4% | [5] -19.8% | [6] 6.3%

COc1ccc(OC)c(/C=C/C2=C(C)C(=O)CC(c3cc(OC)ccc3OC)C2C)c1 (stereo not given)
inactive: [1] 4.3% | [2] 12.3% | [3] 28.3% | [4] 8.75% | [5] 2.35% | [6] 4.3%

CCOC(=O)C1=C(c2ccccc2)OC(N)=C(C#N)C1c1ccccc1 (stereo not given)
inactive: [1] -16.9% | [2] -8.4% | [3] -17.6% | [4] 7.6% | [5] 25.3% | [6] -4.85%

Source: PubChem BioAssay (NCI)
